Sampled rows, rich in hits. Any-hit rate of the full collection: about 7.8%.
VACV mCherry inh – inhibitors of vaccinia virus infection (mCherry reporter signal). Vaccinia virus mCherry reporter infection, fluorescence. Potency, µM (titrated, usually from 36.5 µM), inactives show top-dose activity change, negative = inhibition, hits mostly inhibitors. hit rate 0.63% among 310,000; calls by dose curve; tested in A549 cells; further: potency means the concentration at half of the fitted maximal effect; nearly all actives have a fitted effect of over 35% in size
Marburg entry inh – blocks Marburg virus binding to or entry into cells. Marburg virus pseudotyped entry inhibition, cell reporter. Potency, µM (top dose mostly 37.8 µM), for inactives: at the highest dose activity change, negative = inhibition, actives largely listed as inhibitors. hit rate 1.8% among 300,000; calls by dose curve; tested in HEK293 cells; further: potency means the concentration at half of the fitted maximal effect
VACV Venus inh – inhibitors of vaccinia virus (Venus reporter); hit rate 0.46% among 330,000; Vaccinia virus Venus reporter expression, fluorescence; AID 720580; Potency, µM (top dose mostly 36.5 µM), without a hit: at the top dose activity change, negative = inhibition, usual class: inhibitors; calls by dose curve; tested in A549 cells; further: potency means the concentration at half of the fitted maximal effect; nearly all actives have a fitted effect of over 30% in size
HCMV inh – human cytomegalovirus inhibition; HFF cells, HCMV-luciferase reporter, 72 h; hits give low values; hit rate 4.5% among 410,000; activity change, negative = inhibition, % at 57.5 µM; in the data active means activity change below about -60%; inconclusive means no clear call, values can overlap the other calls; inactive means above about -39%
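After 16 h attachment at 37C, HFF cells received test compound and HCMV-luciferase (1 PFU/cell); reporter luminescence read 72 h later, data normalized against buffer-only and known inhibitor Salinomycin.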
Lassa entry inh – Lassa virus entry inhibition | Potency, µM (doses to about 37.9 µM), inactives show at the top dose activity change, negative = inhibition, usual class: inhibitors | Lassa virus pseudotype entry inhibition, cell reporter | hit rate 1.2% among 300,000; calls by dose curve; tested in HEK293 cells; further: potency means the concentration at half of the fitted maximal effect; nearly all actives have a fitted effect of over 50% in size
HCV inhibitor – HCV inhibition; Huh7.5.1 HCVcc-Cre infection, luciferase reporter, 44 h; Potency, µM (titrated, usually from 41.8 µM), inactives show top-dose activity change, negative = inhibition, hits mostly inhibitors; hit rate 3.4% among 340,000; AID 651820; active means well fitted inhibition curve with a large enough effect; inconclusive means small, poorly fitted or top-dose-only effect, or another doubt; inactive means no such curve, though single readings can be large or run the other way; further: potency means the concentration at half of the fitted maximal effect
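A cell-based infection assay in which seeded cells (1,000 per well) receive test compound after 4 h, are inoculated with HCVcc-Cre at approximately 0.5 moi, and are incubated 44 h before luminescence detection.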
Numbers without * were called inactive; i = inactive; ? = inconclusive; . = not tested or not shown; ! = not active in a repeat; [ ] = remark or other dose. On the % scale 0 is the no-effect control and ±100 the full control effect.

SMILES	VACV mCherry inh	Marburg entry inh	VACV Venus inh	HCMV inh	Lassa entry inh	HCV inhibitor
CCCCCCN(C(=O)CCl)c1ccccc1	.	.	.	-100*	.	5µM*
Cc1cccc(OCC(=O)OCC(=O)N2CCCc3ccccc32)c1C	.	.	.	-1	.	7%
COc1cccc(-c2sc3ccc(OC)cc3c2C#CC(C)(C)O)c1	?	.	?	2	.	7.1µM*
COc1ccc2c(c1)OC[C@H]1[C@H]2N2C(=O)c3cc(OC)c(OC)cc3NC(=O)[C@@]2(C)[C@H]1c1ccccc1	?	.	?	-15	.	7.1µM*
COC(=O)CCN(c1ccccc1)C(CNS(=O)(=O)c1ccccc1)c1ccccc1 (centres undefined)	-15%	?	-7%	-10	?	.
Cc1ccccc1C1(CC(=O)N2CCC[C@H]2C(N)=O)CC(=O)N(C2CCCC2)C1=O (some centres undefined)	-8%	.	-3%	.	.	.
COc1cc(=O)n2c(c1C(=O)NC(C)c1ccco1)CCN(Cc1ccc3nsnc3c1)CC2 (centres undefined)	-10%	.	-4%	.	.	.
CN1CCc2c(c3ccccc3n2C)C1	-11%	?	-4%	-7	2%	-16%
COCCCNC(=O)c1ccc(C(=O)NCCCOC)cc1	-10%	12%	-3%	20	28%[14.3 µM]	.
Cc1ccc(-c2nn(-c3ccccc3)cc2C(=O)N2CCN(c3ccccn3)CC2)cc1	-17%	?	?	-6	-19%	11µM*
Cc1cccc(-n2[nH]c3c4c(ccc3c2=O)C(=O)c2ccccc2C4=O)c1	-15%	-13%	-5%	-28	0%	?
COC(=O)c1cc2ccccc2c(-c2c(OC)c(C(=O)OC)cc3ccccc23)c1OC	?	6.5µM*	-18%	?	?	10µM*
CCOc1ccc(CNC(=O)c2ccc3c(c2)sc2nc(-c4ccc(OC)cc4)cn23)cc1	-2%	.	-2%	.	-2%[46.1 µM]	.
COCCNC(=S)N1CCC2CC1c1cc(-c3ccc4c(c3)OCO4)ccc12 (centres undefined)	i	.	-1%	-22	.	.
COc1ccc(Oc2nc3ccccc3n3cccc23)cc1	.	-22%	-24%	-26	-7%	11µM*
CN(C(=O)COC(=O)c1ccccc1SCC(=O)N1CCCC1)c1ccccc1	-2%	?	-12%	-7	-8%	0%
COc1cc(OC)cc(C(=O)Nc2ccc(N3CCOCC3)cc2N2CCOCC2)c1	.	.	.	0	.	?
O=C(Nc1ccc(-c2nc3ccc(NC(=O)c4cccs4)cc3[nH]2)cc1)c1cccs1	10%	?	-21%	-84*	?	?
CCCc1nc2ccccc2n2c(-c3cccc(C)c3)c3c(=O)n(C)c(=O)n(C)c3c12	-14%	?	-6%	14	?	.
CN1C/C(=C/c2ccsc2)C(=O)/C(=C/c2ccsc2)C1	?	5µM*	?	-86*	?	?
O=C(NCc1cccc(Cl)c1)C1CCCN(c2ncnc3c2nc2n3CCCCC2)C1 (centres undefined)	-9%	?	-5%	-67*	?	?
COC(=O)c1c(C)cc(O)c(C=O)c1O	-16%	.	-7%	.	.	-18%
O=C(CSc1nc2nn(-c3ccccc3)c(=O)c-2c2n1CCCCC2)c1ccc(OC(F)F)cc1	.	.	.	0	.	7.9µM*
Cc1ccc2c(c1)c1c(n2CC(O)CN2CCCCCC2)CCCC1 (centres undefined)	-21%	6.3µM*	-26%	-77*	?	10µM*
O=C(Nc1ccc(-c2nc3ccccc3o2)cc1)c1cc(-n2cnnc2)ccc1Cl	.	?	.	-97*	?	?
SMILES	VACV mCherry inh	Marburg entry inh	VACV Venus inh	HCMV inh	Lassa entry inh	HCV inhibitor
COc1ccc2c(c1)OC[C@H]1[C@H]2N2C(=O)c3ccc(F)cc3NC(=O)[C@@]2(C)[C@H]1c1ccccc1	18µM*	.	?	119	.	?
CN(Cc1ccc(F)cc1)C(=O)c1cccc(S(=O)(=O)N2CCN(c3ccccc3)CC2)c1	-26%	?	-26%	-27	?	13µM*
CCC(CC)CC1CN2CCc3cc(OC)c(OC)cc3C2CC1(O)CC (centres undefined)	-6%	.	-10%	0	.	.
FC(F)(F)c1ccccc1CN1CCN(C2CCCCCC2)CC1	.	8.2µM*	.	?	?	-11%
CCN(CC)CCCNC(=O)c1nn(-c2ccc(C)cc2)c(=O)c2c1c1ccccc1n2C	13%	?	3%	-23	-14%[46.1 µM]	.
CCN(c1ccc(C)cc1C)S(=O)(=O)c1nnc(NC(=O)C(C)C)s1	.	.	.	-73*	.	-8%
Cc1nn(-c2cc(N3CCCCCC3)ccc2[N+](=O)[O-])c(=O)c2ccccc12	.	-27%	.	-32	?	13µM*
CN(C)CCC1Sc2ccccc2Oc2ccccc21 (centres undefined)	-11%	?	-2%	-14	-52%	1%
CC(C)[C@H]1C(=O)Nc2ccccc2N1C(=O)N[C@@H](Cc1ccccc1)C(=O)N[C@@H](C(=O)O)c1ccccc1	6%	.	6%	10	.	4%
O=[N+]([O-])c1cccc2nc3ccccc3c(NCCCn3ccnc3[N+](=O)[O-])c12	2.8µM*	?	1.4µM*	-97*	?	?
COc1cc(OC)cc(-c2nc3n(n2)C(c2ccccc2)C(C(N)=O)=C(C)N3)c1 (centres undefined)	-12%	-16%[46.1 µM]	-7%	-21	1%[46.1 µM]	.
CN(CCO)c1cc(Sc2nc3ccccc3s2)c2nonc2c1[N+](=O)[O-]	.	?	.	-104*	?	11µM*
O=C(NCc1ccc2c(c1)OCO2)C(=O)NCC1OCCN1S(=O)(=O)c1ccc(Br)cc1 (centres undefined)	-9%	-26%[46.1 µM]	-21%	-6	?	10µM*
Cn1cnc([N+](=O)[O-])c1Oc1cccc(O)c1	?	-4%	?	-16	-21%	-3%
CCN(CC)CC(=O)Nc1sc(C)cc1C(=O)c1ccccc1	-9%	?	-17%	0	-11%	8.9µM*
CC1(C)C(=O)N(CCN2CCC(C(=O)c3ccc(F)cc3)CC2)c2ccccc21	i	?	-16%	?	?	?
COc1ccc(/C=N\NC(=O)COc2ccc(C(C)(C)C)cc2)cc1Cn1nc(C)cc1C	.	?	?	-10	2.2µM*	-6%
CCCS(=O)(=O)c1ncc(Cl)c(C(=O)Nc2c(C(=O)Nc3ccccc3)oc3ccccc23)n1	-13%	-15%[46.1 µM]	-11%	-31	?	.
COc1cc(C2NC(=S)NC3=C2CCc2ccccc23)cc(OC)c1OC (centres undefined)	-19%	-2%	-9%	4	19%	-8%
OC1(c2ccc(Cl)c(C(F)(F)F)c2)CCN(CCCC(c2ccc(F)cc2)c2ccc(F)cc2)CC1	.	.	.	-99*	.	.
CCOP(=S)(OCC)N1CCOCCOCCN(P(=S)(OCC)OCC)CCOCCOCC1	-3%	10µM*	2%	17	?	-16%
CC(=O)Nc1cccc(C(=O)/C=C/c2ccc(Br)cc2)c1	22µM*	15µM*	11µM*	-71*	?	?
